Drawing on PubChem BioAssay (NCI), this text covers growth inhibition for 15 compounds.

Compounds without any hit were thinned out: in the full panel of roughly 79,000, 15% have a hit. A number with no mark means an inactive call. Calls of active or inactive are those of the source. Cut-off read from the data, not from the text of the source: active = growth inhibition above about 70%; inactive = the rest.

This experiment can be described thus: NCI Yeast Anticancer Drug Screen. Data for the cln2 rad14 strain (AID 165).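 Note: 0% = growth equal to vehicle treated cultures.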 The conditions noted are these: S. cerevisiae cln2 rad14 strain, at 50.0 µM, active compounds read high. Summed up:
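Readout is yeast growth inhibition versus vehicle-treated controls, using a strain with cln2 and rad14 alterations exposed to compound.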
As for `Nc1n[n+](-c2ccc(Cl)cc2)no1`, the growth inhibition was 81.7% (active). Take `O=C(C[n+]1ccccc1-c1ccccn1)c1ccc(-c2ccccc2)cc1`: the growth inhibition was -14.7%. In the case of `C[N+]([O-])=C(c1ccccc1)c1ccccc1`, the growth inhibition was 4.5%.

In the case of `CCOc1ccc(C(=O)OC)cc1`, the growth inhibition is 16.8%. As for `O=C(O)c1c(Br)c(Br)c(Br)c(Br)c1C(=O)Nc1ccccc1F`, the growth inhibition was 20.2%.

On to `O=C(OCCCl)C1CC2C=CC1C2` (stereo not given), for which the growth inhibition is 8.25%. Under `CCc1cccc(CC)c1NC(=O)c1ccc(C)cc1` stands 7.2%; under `Nc1nn(CC(O)CO)c(=O)s1` (stereo not given), 11.8%. Under `Nc1nc2ccccc2[nH]1` stands 0.8%; under `COc1ccc(N=Nc2c(C)c(C#N)c(=S)n(C3OC(COC(C)=O)C(OC(C)=O)C(OC(C)=O)C3OC(C)=O)c2-c2ccccc2)cc1` (stereo not given), 9.05%. Under `[N-]=[N+]=NCC1OCOC1C1OCOC1CN=[N+]=[N-]` (stereo not given) stands -33.7%.

As to `COC1OC(COC(c2ccccc2)(c2ccccc2)c2ccccc2)C(OS(=O)(=O)c2ccc(C)cc2)C(OC(=O)c2ccccc2)C1OC(=O)c1ccccc1` (stereo not given), the growth inhibition was -7.35%. Under `Cc1ccc(C)c2c1C(=O)c1ccccc1C2(O)C#Cc1ccccc1` (stereo not given) stands 21.1%; under `CN(c1ccccc1)c1nc(Cl)c(Cl)c(Cl)n1`, -39.9%; under `O=C(NC1CCCCC1)OC/C=C\c1ccccc1`, -6.95%.
